Records with an inconclusive call do not appear. Entries that show only a call come without a potency. Calls of active or inactive are those of the source. Calls come from the whole dose curve; as a rule, active = well fitted curve in the direction sought with a large enough effect; inconclusive = small, poorly fitted or top-dose-only effect, or another doubt; inactive = no such curve, though single readings can be large; an effect the other way counts as inactive or inconclusive.
What was measured:
[1] = target: Aldehyde dehydrogenase, mitochondrial (Homo sapiens) (UniProt P05091); experiment: qHTS for Inhibitors of the Aldehyde Dehydrogenase Family (ALDH2) Primary screen (AID 2061308); note: nearly all actives have a fitted effect of over 55% in size
[2] = target: Retinaldehyde dehydrogenase 3 (Homo sapiens) (UniProt P47895); experiment: qHTS for Inhibitors of the Aldehyde Dehydrogenase Family (ALDH1A3) Validation screen (AID 2061312); note: nearly all actives have a fitted effect of over 45% in size; note: potency is the fitted concentration of half-maximal effect
[3] = target: Retinaldehyde dehydrogenase 3 (Homo sapiens) (UniProt P47895); experiment: qHTS for Inhibitors of the Aldehyde Dehydrogenase Family (ALDH1A3) Primary screen (AID 2061315)
[4] = BET inhibitor-based combinations targeting novel dependencies in MECOM-rearranged (r) AML: AML-194 cell line (AID 2202237; note: potency is the fitted concentration of half-maximal effect; nearly all actives have a fitted effect of over 40% in size)
How it was run: (§1)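 A 48 hr incubation preceded viability reading by CellTiter-Glo, with 15 min room-temperature development. Dose series had 11 points; normalization used DMSO and empty wells; AUC was computed and mean-centered per line as Z-AUC.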

[5] = BET inhibitor-based combinations targeting novel dependencies in MECOM-rearranged (r) AML: SET-2 cell line (AID 2202231); settings: SET-2 AML cells viability, CellTiter-Glo luminescence, 48 h; viability: active compounds read low, concentration not given here; note: potency is the fitted concentration of half-maximal effect; nearly all actives have a fitted effect of over 35% in size
How it was run: as §1

[6] = BET inhibitor-based combinations targeting novel dependencies in MECOM-rearranged (r) AML: OCI-AML3 cell line (AID 2202232); settings: Potency: OCI-AML3 viability; note: potency is the fitted concentration of half-maximal effect; nearly all actives have a fitted effect of over 35% in size
How it was run: as §1

[7] = BET inhibitor-based combinations targeting novel dependencies in MECOM-rearranged (r) AML: MV-4-11 cell line (AID 2202233); note: potency is the fitted concentration of half-maximal effect; nearly all actives have a fitted effect of over 45% in size
How it was run: (§2)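 Each compound is tested in an 11-point concentration series against 500 seeded cells/well for 48 hr. The luminescent viability signal is normalized to DMSO and blank wells, then reduced to AUC and a cell-line-centred Z-AUC.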

[8] = BET inhibitor-based combinations targeting novel dependencies in MECOM-rearranged (r) AML: HNT-34 cell line (AID 2202234); note: potency is the fitted concentration of half-maximal effect; nearly all actives have a fitted effect of over 35% in size
How it was run: as §2

[9] = BET inhibitor-based combinations targeting novel dependencies in MECOM-rearranged (r) AML: UCSD-AML1 cell line (AID 2202235); note: potency is the fitted concentration of half-maximal effect; nearly all actives have a fitted effect of over 40% in size
How it was run: as §2

[10] = BET inhibitor-based combinations targeting novel dependencies in MECOM-rearranged (r) AML: AML-191 cell line (AID 2202236; note: potency is the fitted concentration of half-maximal effect; nearly all actives have a fitted effect of over 35% in size)
How it was run: as §1

[11] = target: Retinal dehydrogenase 2 (Homo sapiens) (UniProt O94788); experiment: qHTS for Inhibitors of the Aldehyde Dehydrogenase Family (ALDH1A2) Confirmation screens (AID 2061314); note: nearly all actives have a fitted effect of over 65% in size; note: potency is the fitted concentration of half-maximal effect

## CCc1cnn2c(NCc3ccc[n+]([O-])c3)cc(N3CCCCC3CCO)nc12 (stereo not drawn)
[1]
  Potency: inactive
[2]
  Potency: inactive
[3]
  Potency: inactive

## C#CCNCc1cc2cc(OCc3ccccc3)ccc2[nH]1
[1]
  Potency: inactive
[2]
  Potency: inactive
[3]
  Potency: inactive

## O=C(NC1Cc2ccccc2N(C[C@@H](O)CO)C1=O)c1cc2cc(Cl)sc2[nH]1 (stereo partly drawn)
[1]
  Potency: inactive
[2]
  Potency: inactive
[3]
  Potency: inactive

## Cc1nc2ccc(CN(C)c3ccc(C(=O)NC(CCC(=O)O)C(=O)O)s3)cc2c(=O)[nH]1 (stereo not drawn)
[1]
  Potency: inactive
[2]
  Potency: inactive
[3]
  Potency: inactive

## CC(C)n1cnc2c(Nc3cccc(Cl)c3)nc(NCCO)nc21
[1]
  Potency: inactive
[2]
  Potency: inactive
[3]
  Potency: inactive

## C[C@H]1[C@H](C)C[C@@H](C(=O)O)C2CC[C@]3(C)C(=CC[C@@H]4[C@@]5(C)CC[C@H](O)C(C)(C)[C@@H]5CC[C@]43C)[C@@H]21 (stereo partly drawn)
[1]
  Potency: inactive
[2]
  Potency: inactive
[3]
  Potency: inactive

## Cc1cc(C)cc(-c2cnc3cc(Cl)c(-c4cccc(O)c4)cc3c2OCCCN)c1
[1]
  Potency: inactive
[2]
  Potency: inactive
[3]
  Potency: inactive

## COc1cc2ncnc(N3CCC(Oc4cnc5ccccc5n4)C3)c2cc1OC (stereo not drawn)
[1]
  Potency: inactive
[2]
  Potency: inactive
[3]
  Potency: inactive

## CN(c1ccccc1CNc1nc(Nc2ccc3c(c2)CC(=O)N3)ncc1C(F)(F)F)S(C)(=O)=O
[1]
  Potency: inactive
[2]
  Potency: inactive
[3]
  Potency: inactive

## CCOc1cc(C(C)(C)C)ccc1C1=NC(C)(c2ccc(Cl)cc2)C(C)(c2ccc(Cl)cc2)N1C(=O)N1CCN(CCCS(C)(=O)=O)CC1 (stereo not drawn)
[1]
  Potency: inactive
[2]
  Potency: inactive
[3]
  Potency: inactive

## CC(=O)OC12COC1CC(O)C1(C)C(=O)C(O)C3=C(C)C(OC(=O)C(O)C(NC(=O)OC(C)(C)C)c4ccccc4)CC(O)(C(OC(=O)c4ccccc4)C21)C3(C)C (stereo not drawn)
[1]
  Potency: inactive
[2]
  Potency: inactive
[3]
  Potency: inactive

## N#CC(CCCN1CCC(O)(c2ccc(Cl)cc2)CC1)(c1ccccc1)c1ccccc1
[1]
  Potency: inactive
[2]
  Potency: inactive
[3]
  Potency: inactive

## CC(=O)Nc1cccc2c1c(Sc1ccc(Cl)cc1)c(C)n2CC(=O)O
[1]
  Potency: inactive
[2]
  Potency: inactive
[3]
  Potency: inactive

## CC(=O)c1c(OCCN2CCCCC2)c(OCCC(C)c2ccc(F)cc2)c2oc(C)nc2c1C (stereo not drawn)
[1]
  Potency: inactive
[2]
  Potency: inactive
[3]
  Potency: inactive

## CC(=O)N1CCN([C@H]2CCN(C(=O)N(C)[C@H](C)c3cc(C(F)(F)F)cc(C(F)(F)F)c3)[C@@H](c3ccc(F)cc3C)C2)CC1
[1]
  Potency: inactive
[2]
  Potency: inactive
[3]
  Potency: inactive

## Cc1ccc2nc(NC(=O)CSc3nc4c(c(=O)n3-c3ccc(F)cc3)SCC4)sc2c1
[1]
  Potency: inactive
[2]
  Potency: inactive
[3]
  Potency: inactive

## CC(C)(C)c1ccc(CN2CCN(C(c3ccccc3)c3ccc(Cl)cc3)CC2)cc1 (stereo not drawn)
[1]
  Potency: inactive
[2]
  Potency: 31.6 µM (active)
[3]
  Potency: inactive

## Cc1cn(C2C=CC(CO)O2)c(=O)[nH]c1=O (stereo not drawn)
[1]
  Potency: inactive
[2]
  Potency: inactive
[3]
  Potency: inactive

## COc1ccc(N(C(=O)Nc2c(C)cccc2C)c2cc(Nc3ccc(N4CCN(C)CC4)cc3)ncn2)c(OC)c1
[1]
  Potency: inactive
[2]
  Potency: inactive
[3]
  Potency: inactive

## CCOC(=O)[C@@H](N)Cc1ccc(-c2cc(O[C@H](c3ccc(Cl)cc3-n3ccc(C)n3)C(F)(F)F)nc(N)n2)cc1
[4]
  Potency: 26.3 µM (active)

## CCCc1cc(C)[nH]c(=O)c1CNC(=O)c1cc(-c2ccc(N3CCN(C(C)C)CC3)nc2)cc2c1cnn2C(C)C
[4]
  Potency: 14.8 µM (active)

## Cc1cnc(Nc2ccc(CN3CCOCC3)cc2)nc1Nc1cccc(S(=O)(=O)NC(C)(C)C)c1
[1]
  Potency: inactive
[2]
  Potency: inactive
[3]
  Potency: inactive
[5]
  Potency: 2.63 µM (active)
[6]
  Potency: 2.63 µM (active)
[7]
  Potency: 0.417 µM (active)
[8]
  Potency: 1.18 µM (active)
[9]
  Potency: 1.48 µM (active)
[10]
  Potency: 2.63 µM (active)
[4]
  Potency: 2.35 µM (active)

## O=C(c1ccc(F)c(F)c1Nc1ccc(I)cc1F)N1CC(O)([C@@H]2CCCCN2)C1
[1]
  Potency: inactive
[2]
  Potency: inactive
[3]
  Potency: inactive
[8]
  Potency: 0.742 µM (active)
[9]
  Potency: 0.296 µM (active)
[10]
  Potency: 8.33 µM (active)
[4]
  Potency: 7.42 µM (active)

## COc1ccc(C2=Nn3c(nnc3-c3ccc(OC)cc3OC)SC2)cc1
[1]
  Potency: inactive
[11]
  Potency: inactive
[3]
  Potency: inactive

## CC(=O)Nc1ccc(-c2csc(N3CCC(C(N)=O)CC3)n2)cc1
[1]
  Potency: inactive
[11]
  Potency: 22.5 µM (active)
[3]
  Potency: inactive

## CCCC1(CCC)CCC2(CCN(CCCN(CC)CC)C2)CC1
[1]
  Potency: inactive
[2]
  Potency: inactive
[3]
  Potency: inactive
[6]
  Potency: 7.42 µM (active)
[7]
  Potency: 6.61 µM (active)
[8]
  Potency: 4.68 µM (active)
[9]
  Potency: 8.33 µM (active)
[10]
  Potency: 9.34 µM (active)
[4]
  Potency: 9.34 µM (active)

## CNCc1ccc(C)c(NC(=O)c2ccc(Nc3nc(-c4ccccc4)c4ccccc4n3)cc2)c1
[1]
  Potency: inactive
[2]
  Potency: inactive
[3]
  Potency: inactive
[6]
  Potency: 16.6 µM (active)
[7]
  Potency: 13.2 µM (active)
[8]
  Potency: 20.9 µM (active)
[10]
  Potency: 20.9 µM (active)

Reference: PubChem BioAssay (NCATS)
